Screens: PubChem BioAssay, National Center for Advancing Translational Sciences (NCATS)
TRPML1 ag – activates the human TRPML1 channel | 0.12% of 410,000 active | AID 624414 | activation, % (no concentration beside the values) | TRPML1-expressing cells, Ca2+ dye fluorescence, FDSS | Q9GZU1; in the data active means activation above about 50%; inconclusive means mostly about 30% to 49%
Target sequence (Q9GZU1 whole entry, looked up): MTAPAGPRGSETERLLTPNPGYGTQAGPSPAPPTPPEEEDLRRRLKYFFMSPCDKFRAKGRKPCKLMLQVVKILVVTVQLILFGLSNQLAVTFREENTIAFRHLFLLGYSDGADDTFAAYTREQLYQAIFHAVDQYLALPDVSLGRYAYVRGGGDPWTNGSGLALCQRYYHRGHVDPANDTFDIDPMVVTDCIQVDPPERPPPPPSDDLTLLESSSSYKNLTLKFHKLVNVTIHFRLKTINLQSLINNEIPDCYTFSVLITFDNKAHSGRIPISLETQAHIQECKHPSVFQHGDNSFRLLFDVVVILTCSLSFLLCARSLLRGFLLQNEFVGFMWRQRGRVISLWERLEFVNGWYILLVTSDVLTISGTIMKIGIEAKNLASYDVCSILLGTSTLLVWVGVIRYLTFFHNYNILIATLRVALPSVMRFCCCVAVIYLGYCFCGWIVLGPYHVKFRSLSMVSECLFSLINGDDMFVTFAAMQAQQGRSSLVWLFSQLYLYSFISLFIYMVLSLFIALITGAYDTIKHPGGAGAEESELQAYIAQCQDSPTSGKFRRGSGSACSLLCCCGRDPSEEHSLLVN
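TRPML1-DL cells, Tet-induced overnight (~16 h, 37 degrees C), loaded 45-90 min at room temperature with Ca8 no-wash calcium dye plus quencher. FDSS fluorescence: 10 s baseline, compound pin-transfer, 110 s agonist read, then EC80 54-4 (4uM final) and 110 s antagonist read.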
Vif-APOBEC3G blk – inhibitors of Vif-APOBEC3G interaction; HeLa A3G-eYFP + Vif (tagged APOBEC3G with the HIV-1 protein that degrades it), YFP fluorescence, overnight; Potency, µM (titrated, usually from 46.1 µM), usual class: inhibitors; 0.076% of 410,000 active; AID 602310; further: nearly all actives have a fitted effect of over 60% in size
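HeLa cells stably expressing Vif and C-terminally eYFP-tagged A3G, seeded overnight at 37 deg C, then exposed to compound by pintool overnight at 37 deg C. Rise in yellow fluorescence (Ex 488/Em 500-530, Acumen) marks blocked Vif-driven A3G degradation.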
TRPML1 blocker – inhibitors of human TRPML1 channel; Q9GZU1; TRPML1-inducible cells, Ca2+ dye fluorescence, FDSS; hits give low values; inhibition of EC80 agonist-evoked calcium signal; 0.02% of 390,000 active; activity change, negative = inhibition, % (no concentration beside the values); in the data active means activity change below about -50%; inconclusive means between about -30% and that limit;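 further: stimulus is agonist 54-4 at its EC80 concentration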
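TRPML1-DL cells, Tet-induced overnight (~16 h, 37 °C) at 1,500 cells/well, were loaded with Ca8 no-wash dye plus quencher for 45-90 min at room temperature. Compounds were pinned during FDSS kinetic reading; agonist 54-4 at EC80 (4 uM final) then added.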
PINK1 expr mod – PINK1 expression modulation. AID 624263. Potency, µM (titrated, usually from 76.6 µM), hits mostly activators. PINK1 immunofluorescence, high-content cytometry, 24 h. 0.2% of 410,000 active; active means well fitted activation curve with a large enough effect; inconclusive means small, poorly fitted or top-dose-only effect; cell line not stated here; further: nearly all actives have a fitted effect of over 65% in size
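Cells are seeded, rested 12 hours, then given compound at five concentrations or DMSO for 24 hours. After fixation, blocking and antibody staining, PINK1 amount and mitochondrial localization are scored; CCCP serves as control.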
Vif-APOBEC3F blk – Vif-A3F binding inhibition | HeLa A3F-eYFP + Vif (tagged APOBEC3F with the HIV-1 protein that degrades it), YFP fluorescence increase | Potency, µM (top dose mostly 46.1 µM) | AID 602313 | 0.2% of 390,000 active; further: nearly all actives have a fitted effect of over 65% in size
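HeLa cells stably expressing A3F-eYFP plus Vif, plated and incubated overnight at 37 deg C, then exposed to compounds overnight at 37 deg C. Blocked degradation read as raised yellow fluorescence (Ex 488/Em 500-530).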
Numbers stand for hits; 0 = inactive; ? = inconclusive; - = no result shown. Rows were chosen to be rich in hits. Some 0.52% of all compounds tested hit in one or more screens of this group. Unless noted, the call rests on the fitted dose curve; in most records, active means well fitted curve in the direction sought with a large enough effect; inconclusive means small, poorly fitted or top-dose-only effect, or another doubt; inactive means no such curve, though single readings can be large; an effect the other way counts as inactive or inconclusive.

SMILES	TRPML1 ag	Vif-APOBEC3G blk	TRPML1 blocker	PINK1 expr mod	Vif-APOBEC3F blk
O=C(NCc1ccc(F)cc1)c1cccc2c1C(=O)c1ccc(N3CCC(Cc4ccccc4)CC3)cc1S2(=O)=O	0	?	0	0	25µM
Cc1cc(C)c2c(c1)-c1c(ssc1=S)C(C)(C)N2C(=O)CN1C(=O)c2ccccc2C1=O	67	0	?	0	0
COc1ccccc1N1C(=O)CC(Sc2ccccc2N)C1=O (centres undefined)	0	0	0	0	0
CCCCCN(C(=O)CCC(=O)OCCOc1cccc(C)c1)c1c(N)n(CCCC)c(=O)[nH]c1=O	0	0	0	0	0
COc1ccc(-c2cn3nc(N4CCC(C(=O)NCc5ccccc5F)CC4)sc3n2)cc1	0	0	0	0	0
CCCn1c(Nc2cccc(OC)c2)nc2ccccc21	0	0	0	0	0
O=C(c1ccc2c(=O)n(Cc3ccc4c(c3)OCO4)c(=S)[nH]c2c1)N1CCCCC1	0	0	0	14µM	0
O=C(CSc1nc2ccccc2s1)c1cc2ccccc2o1	0	?	0	0	25µM
COCCN1C=C(C(=O)OC)C(c2cc3c(cc2Br)OCO3)C(C(=O)OC)=C1	0	0	0	4µM	0
CC[N+](C)(C(=O)O)/C(=C\c1ccccc1)c1ccnc2ccccc12 (centres undefined)	?	11µM	-	0	-
O=C(Nc1nc2c(Cl)cccc2s1)c1ccc([N+](=O)[O-])o1	0	0	0	?	0
CCOc1ccc(NS(=O)(=O)c2cccc(C(=O)N3CCN(C/C=C/c4ccccc4)CC3)c2)cc1	0	0	0	0	0
CN(C)c1ccc(/C=C(\C#N)c2nc3ccccc3c(=O)[nH]2)cc1	0	?	0	0	5µM
c1ccc(Nc2c3c(nc4ccccc24)CCC3)cc1	0	0	0	0	0
CCOC(=O)C1=C[C@@H](C(C)(C)C)N(S(=O)(=O)c2ccc(C)cc2)[C@H]1c1ccc(Cl)c(Cl)c1	0	0	-	0	-
CC(C)CSC1=NSC2=NC(=O)/C(=C\c3ccccc3)C(=N)N12	0	0	0	0	?
COc1cccc(Nc2ncc3nc(-c4ccc(F)cc4)c(=O)n(C[C@H]4CCCO4)c3n2)c1	-	-	-	0	-
Cc1cc(C)cc(NC(=S)NC(=O)C2CC2)c1	0	0	0	0	13µM
CC1=CC(C)(C)N(C(=O)CN2C(=O)CCC2=O)c2ccc(C)cc21	0	0	0	0	0
Cc1cccc2c1NC1(CCCC1)CC2C (centres undefined)	0	0	0	45µM	0
CC1=Nc2ccccc2/C1=C/c1sc(=N)n(-c2nccs2)c1O	0	13µM	0	?	?
O=C1CN(C(=O)c2ccc(S(=O)(=O)N3CCCCC3)cc2)C(c2ccc(F)cc2)c2cc(Br)ccc2N1 (centres undefined)	0	0	0	0	0
Nc1ccccc1/C=C/c1ccnc2ccccc12	0	13µM	-	0	-
COc1ccc(-c2nc3scc(CCNS(=O)(=O)c4c(C)cc(C)cc4C)n3n2)cc1OC	0	0	0	0	0
Cc1cc(-c2ccc(C(C)C)c(S(=O)(=O)N3CCOc4ccccc43)c2)on1	139	0	0	0	0
SMILES	TRPML1 ag	Vif-APOBEC3G blk	TRPML1 blocker	PINK1 expr mod	Vif-APOBEC3F blk
Cc1ccc(CNC(=O)CN2N=C(c3ccccc3)CCC2=O)cc1	0	0	0	0	0
CSC1=NSC2=NC(=O)/C(=C\c3coc4ccccc4c3=O)C(=N)N12	76	?	0	0	?
COC(=O)c1cc(N/C(N)=N/c2nc(C)cc(C)n2)cc(C(=O)OC)c1	0	0	0	0	0
CC(=O)Nc1ccc(S(=O)(=O)Nc2cc(C)cn(Cc3ccccc3)c2=O)cc1	0	0	0	0	22µM
CCOc1ccc(OC(=O)c2cn(-c3ccc(C)cc3)c(=O)c3ccccc23)cc1	0	0	0	0	0
Cc1ccc(S(=O)(=O)c2cc3ccccc3oc2=Nc2ccc3c(c2)OCO3)cc1	0	0	0	?	22µM
COc1cccc(Nc2ncc3nc(-c4cn(C)c5ccccc45)c(=O)n(C[C@H]4CCCO4)c3n2)c1	-	-	-	2.5µM	-
